Drawing on PubChem BioAssay (EPA / NIEHS), this text covers outcome and AC50 for 40 compounds.

Structures are written as SMILES. Active and inactive are the calls of the source. The calls were made as follows: active = hit-call score of the fitted dose curve at least 0.9, where 1 is the maximum; inactive = score below 0.9.

What is called AC50 is the concentration giving half of the maximal activity seen.

This assay can be described thus: APR_HepG2_NuclearSize_24hr: Apredica 24-hour HepG2 Assay for Nuclear Size (AID 2282907). As to conditions: high-content imaging, actives raise or lower the signal. As to the method: APR_HepG2_24hr is a cell-based, multiplexed-readout assay that uses HepG2, a human liver cell line, with measurements taken at 24 hours after chemical dosing in a 384-well plate.APR_HepG2_NuclearSize_24hr is one of 10 assay component(s) measured or calculated from the APR_HepG2_24hr assay. It is designed to make measurements of cell phenotype, a form of morphology reporter, as detected with fluorescence intensity signals by HCS Fluorescent Imaging technology.Data from the assay component APR_HepG2_NuclearSize_24hr was analyzed into 1 assay endpoint. This assay endpoint, APR_HepG2_NuclearSize_24hr, was analyzed with bidirectional fitting relative to DMSO as the negative control and baseline of activity. Using a type of morphology reporter, measures of all nuclear dna for gain or loss-of-signal activity can be used to understand the signaling at the nuclear-level. Furthermore, this assay endpoint can be referred to as a primary readout, because this assay has produced multiple assay endpoints where this one serves a signaling function. To generalize the intended target to other relatable targets, this assay endpoint is annotated to the cell morphology intended target family, where the subfamily is organelle conformation.
Cells were treated with dimethyl sulfoxide (DMSO) as a solvent control at a final concentration of 0.5% v/v or with compounds in DMSO with a resulting final DMSO concentration of 0.5% v/v. Compound treatment was done at concentrations of 0.39, 0.78, 1.56, 3.12, 6.24, 12.5, 25, 50, 100, and 200 uM in duplicate on each plate. Cells were treated with compounds for 1, 24, or 72 hr. Carbonyl […] m-chloro-phenylhydrazone (CCCP) and taxol were used as positive controls for mitochondrial function and cytoskeletal stability, respectively; DMSO served as the negative control for this experiment. Cells were fixed by the direct addition of 50 uL formaldehyde in Hank's Balanced Salt Solution (HBSS) to a final concentration of 3.7%. After incubation in the fixation medium for 30 min at room temperature (293-298 K), cells were rinsed twice with HBSS and treated with cell permeabilization buffer (16 uL of 0.5% Triton X-100) for 10 min at room temperature (293-298 K) before labeling. For mitochondrial membrane potential and mitochondrial measurements, pre-fixed cells were incubated with 50 uL of MitoTracker Red CMXRos (Invitrogen) at a concentration of 250 nM for 30 min before fixation. In the remaining cases, post-fixed cells were labeled by incubation with a multiplexed mixture of primary antibodies in HBSS for 60 min at room temperature (293-298 K) to detect immunoreactivity of c-Jun (1:500), phospho-histone H3 (1:100), phospho-histone H2A.x (1:200), p53 (1:400), alpha-tubulin (1:200) and Hoechst 33342 (2 ug/mL). Cells were labeled for multiplexed imaging on two separate plates: a) Hoechst 33342, MitoTracker Red, phospho-histone H3, and alpha-tubulin, and b) Hoechst 33342, phospho-histone H2A.x, and c-Jun. A final rinse with HBSS (50 uL) was performed before analysis. The primary and secondary antibodies for the proteins were phospho-histone H3 (rabbit anti-phospho-histone H3 and FITC-donkey anti-rabbit IgG), phospho-histone H2A.x (mouse anti-phospho-histone H2A.x and FITC-donkey anti-mouse IgG), c-Jun (rabbit anti-phospho-c-Jun and Cy3-donkey anti-rabbit IgG), p53 (sheep anti-p53 and Cy5-donkey anti-sheep IgG), alpha-tubulin (mouse anti-alpha-tubulin and Cy5-donkey anti-mouse IgG). These antibodies are available as the CellCiphr HepG2 assay kit (Millipore).Digital images of each well were captured using a Cellomics ArrayScan VTI (Thermo Scientific Cellomics) (0.8 NA objective, 0.63x optical coupler, and XF-93 filter set) at 20x magnification. The images were acquired using the autofocus feature of the ArrayScan instrument, which entails the following steps. First, the camera focuses on channel 1 (Hoechst 33342), where nuclei are identified. Second, a Z offset of 1 um is used for capturing mitochondria (MitoTracker Red). […]
For `C=CCOC(=O)c1ccccc1C(=O)OCC=C`, the outcome was inactive.

`CCOC(=O)C(C)(C)Oc1ccc(Cl)cc1`: the compound was classed as inactive.

`COc1ccc2c(c1)c(CC(=O)O)c(C)n2C(=O)c1ccc(Cl)cc1`: the compound was classed as inactive.

`CCCCOC(=O)CCCCCCCCC(=O)OCCCC`: the outcome was inactive.

For the compound `Cc1cccc([N+](=O)[O-])c1C`, the result was inactive.

For the compound `Nc1ccc(S(=O)(=O)c2ccc(N)cc2)cc1`, the call was inactive.

On to `CC1(C)CC(N=C=O)CC(C)(CN=C=O)C1` (stereo not given), for which the outcome was inactive.

Take `Nc1ccc2c(c1)C(=O)c1ccccc1C2=O`: the compound was classed as inactive.

On to `NCCO`, for which the outcome was inactive.

Take `NC(=O)Cn1c(=O)cc(CCN2CCN(c3nccc4sccc34)CC2)c2ccc(F)cc21`: the result was inactive.

`C=CCc1ccc(O)c(OC)c1`: the outcome was inactive.

As to `O=C(O)Cc1ccccc1Nc1c(Cl)cccc1Cl`, the compound was called inactive.

Take `C1CCC(SSC2CCCCC2)CC1`: the call was inactive.

Consider `CCCCCCCCCCCCCO`, for which the compound was called inactive.

`CC(=O)OCCOCCOCCOC(C)=O`: the result was inactive.

On to `CCCCCCCCCCCCCCCC`, for which the compound was called inactive.

For the compound `C[Si]1(C)O[Si](C)(C)O[Si](C)(C)O[Si](C)(C)O1`, the call was inactive.

Regarding `CCOC(=O)CCC(=O)OCC`, the compound was called inactive.

Consider `CCCCC(CC)COC(=O)CC(C(=O)OCC(CC)CCCC)S(=O)(=O)O` (stereo not given), for which the outcome was inactive.

On to `Oc1ccc2c(c1)OC[C@@H](N1CCC(O)(c3ccc(F)cc3)CC1)[C@H]2O`, for which the result was inactive.

For `O=c1c(O)c(-c2ccc(O)c(O)c2)oc2cc(O)cc(O)c12`, the result was inactive.

In the case of `O=C(N[C@@H](Cc1ccccc1)[C@@H](O)C(=O)N1C[C@@H](O)[C@@H](O)C1)c1cc2cc(Cl)ccc2[nH]1`, the outcome was inactive.

With `CN1CCCC1=O`, the compound was called inactive.

As to `COCCOC[C@H](CC1(C(=O)NC2CCC(C(=O)O)CC2)CCCC1)C(=O)Oc1ccc2c(c1)CCC2` (stereo not given in full), the compound was classed as inactive.

As to `NS(=O)(=O)c1cc2c(cc1Cl)NCNS2(=O)=O`, the result was inactive.

For `CCNc1cccc(C)c1`, the result was inactive.

For `CNCc1cc(F)ccc1Oc1ccc(Cl)c(Cl)c1`, the concentration at half-maximal activity (AC50) was 54.7 µM (active).

As for `CC(=O)C(C)=CC1C(C)=CCCC1(C)C` (stereo not given), the result was inactive.

For the compound `OC[C@@H](O)[C@@H](O)[C@H](O)[C@H](O)CO`, the outcome was inactive.

Consider `COc1cc(C=O)ccc1O`, for which the result was inactive.

For `Nc1nc(N)c2nc(CNc3ccc(C(=O)N[C@@H](CCC(=O)O)C(=O)O)cc3)cnc2n1`, the call was inactive.

Turning to `FC(F)(F)C(F)(F)C(F)(F)C(F)(F)C(F)(F)C(F)(F)CCI`, the result was inactive.

`O=C(O)CCCCC(=O)O`: the call was inactive.

In the case of `Cc1cccc(Nc2cc(Cl)nc(SCC(=O)O)n2)c1C`, the compound was called inactive.

Regarding `CCCCCCCCCCC`, the call was inactive.

Consider `O=c1[nH]cc(F)c(=O)[nH]1`, for which the result was inactive.

As for `CC(C)c1ccc(C(=O)N=C(N)N)cc1S(C)(=O)=O`, the call was inactive.

In the case of `CCCCCCOCCO`, the compound was called inactive.

As to `CC1=C(/C=C/C(C)=C/C=C/C(C)=C/CO)C(C)(C)CCC1`, the call was inactive.

With `Cc1ccc(Cl)cc1`, the compound was called inactive.
